Data as given in PubChem BioAssay (NCI).
Values joined by “and” are separate entries in the source; they are usually repeats but may differ in a detail not shown here. Identical values can stand only once. This is part of a sample that, as a whole, favours compounds with a hit. Of some 83,000 tested, about 20% had one in any assay.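 Activity criterion: percent growth below 10, measured after cells in 96-well plates were exposed to a single compound concentration for 48 hours.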 Active and inactive are the calls of the source.

How the values were obtained:
Assay in all cases: NCI-60 one-dose screen, 48 h (100 = growth as untreated, 0 = no growth, -100 = all killed)
Details in all cases: 10 µM unless noted
[1] = system: SR leukemia
[2] = system: RPMI-8226 leukemia
[3] = system: OVCAR-8 ovarian
[4] = system: OVCAR-5 ovarian
[5] = system: OVCAR-4 ovarian
[6] = system: OVCAR-3 ovarian
[7] = system: HS 578T breast
[8] = system: NCI/ADR-RES ovarian
[9] = system: IGROV1 ovarian
[10] = system: SK-OV-3 ovarian

SMILES	growth [1]	growth [2]	growth [3]	growth [4]	growth [5]	growth [6]	growth [7]	growth [8]	growth [9]	growth [10]
COc1ccccc1NC(=O)OCC#CCOC(=O)Nc1ccccc1OC	88% (inactive) and 61.5% (inactive)	90.2% (inactive) and 72.3% (inactive)	106% (inactive) and 97.6% (inactive)	98.9% (inactive) and 98.3% (inactive)	99.2% (inactive) and 94% (inactive)	127% (inactive) and 86.4% (inactive)	99.7% (inactive) and 76.3% (inactive)	98.7% (inactive) and 92.7% (inactive)	–	–
COc1ccccc1C(C)=O	95.8% (inactive) and 86% (inactive)	90.6% (inactive) and 100% (inactive)	105% (inactive) and 96.7% (inactive)	117% (inactive) and 106% (inactive)	111% (inactive) and 105% (inactive)	106% (inactive) and 110% (inactive)	88.2% (inactive)	106% (inactive) and 113% (inactive)	119% (inactive) and 109% (inactive)	–
Cc1nn(-c2ccccc2)nc1C(=O)Nc1ccccc1C(=O)NCC1CC1	54.5% (inactive)	92.9% (inactive) and 92% (inactive)	95.8% (inactive) and 30.7% (inactive)	99.6% (inactive) and 86.8% (inactive)	106% (inactive) and 40.5% (inactive)	133% (inactive) and 54.2% (inactive)	–	89.6% (inactive) and 41.4% (inactive)	108% (inactive) and 33.7% (inactive)	–
CCN(CC)CCCC(C)N(Cc1ccccc1)CC(O)c1ccc(Cl)cc1 (configuration not stated)	119% (inactive) and 98.1% (inactive)	99.9% (inactive) and 96.7% (inactive)	105% (inactive) and 102% (inactive)	91.2% (inactive)	116% (inactive) and 112% (inactive)	109% (inactive) and 100% (inactive)	93.8% (inactive) and 111% (inactive)	108% (inactive) and 98.3% (inactive)	–	–
CC(=O)C(/C=N/C(N)=O)=C(/C)O	96.9% (inactive)	112% (inactive)	104% (inactive)	109% (inactive)	114% (inactive)	121% (inactive)	108% (inactive)	99.4% (inactive)	–	–
CCN(CC)CCNc1cc(-c2cccc(OC(F)(F)F)c2)nc2ccc(N3CCCC3)cc12	-29.4% (active) and -36.8% (active) and -10.8% (active)	-53.3% (active) and -33.8% (active) and 14.6% (inactive)	39.7% (inactive) and 2.29% (active) and 22.4% (inactive)	50.6% (inactive) and 5.44% (active) and 34.6% (inactive)	59.3% (inactive) and 44.7% (inactive) and 30% (inactive)	75.8% (inactive) and -2.31% (active) and 47.2% (inactive)	66.4% (inactive) and -7.2% (active) and 38.9% (inactive)	9.79% (active) and -16.8% (active) and 25.2% (inactive)	-14.8% (active) and 6.93% (active) and 25.2% (inactive)	–
Cc1ccc(-c2noc(CC(=O)c3ccc([N+](=O)[O-])cc3)n2)cc1	98.1% (inactive)	116% (inactive)	–	97.5% (inactive)	102% (inactive)	102% (inactive)	99.8% (inactive)	104% (inactive)	104% (inactive)	97.6% (inactive)
CC(C)Cc1ccc(C(C)C(=O)NCc2ccc(Cn3c(=O)sn(CCCI)c3=O)cc2)cc1 (configuration not stated)	56.4% (inactive) and 2.84% (active)	96.5% (inactive) and -19.8% (active)	–	103% (inactive) and -58.1% (active)	84.9% (inactive) and -53.2% (active)	92.7% (inactive) and -86% (active)	92.1% (inactive) and -1.05% (active)	106% (inactive) and -18.5% (active)	88.2% (inactive) and -82.1% (active)	70.9% (inactive)
O=C(N/N=C/c1ccccc1)N/N=C/c1ccccc1	93.8% (inactive) and 106% (inactive)	104% (inactive) and 100% (inactive)	103% (inactive) and 107% (inactive)	109% (inactive) and 105% (inactive)	115% (inactive)	120% (inactive)	118% (inactive) and 91.7% (inactive)	114% (inactive) and 106% (inactive)	99.9% (inactive) and 106% (inactive)	–
